A selection: hits, their analogues and other compounds. The true share with any hit is near 19%.
TDP1 cell CPT: qHTS for Inhibitors of human tyrosyl-DNA phosphodiesterase 1 (TDP1): qHTS in cells in presence of CPT; chicken DT40 Tdp1-/-;hTDP1 cells + 20 nM CPT, ATP luminescence, 48 h; Potency, µM (doses to about 46.2 µM), for inactives: at the highest dose activity change, negative = growth inhibition, most hits filed as inhibitors; 420,000 compounds, 12% hits; AID 686979, 2013; also: potency is read from the fitted curve at half-maximal effect; % is scaled to controls: 0 for no effect and ±100 for the full control effect; nearly all actives have a fitted effect of over 55% in size
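Cell growth measured by CellTiter-Glo luminescence after a minimum 48 h, 37 C compound exposure with 20 nM CPT in Tdp1-knockout DT40 cells stably expressing hTDP1, seeded 400/well; qHTS titration format.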
IL1B secr inh: qHTS for Inhibitors of Inflammasome Signaling: IL-1-beta AlphaLISA Primary Screen | THP-1 LPS/ATP IL-1B secretion, AlphaLISA, 16 h; stronger effect = lower value | activity change, % at 57.5 µM | 360,000 compounds, 4.7% hits | AID 743279, 2014; in the data active = activity change below about -50%; inconclusive = mostly about -30% to -49%; also: % is scaled to controls: 0 for no effect and ±100 for the full control effect
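Secreted IL-1B measured by AlphaLISA bead assay after 16 h compound exposure of THP-1 cells; compounds (final up to 57.5 uM) added 1 h before LPS (250 ng/mL) and ATP (1.25 mM) stimulation; lower signal means less secretion.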
HepG2 tox: qHTS for Inhibitors of TGF-b: Cytotox Counterscreen | Potency, µM (top dose mostly 46.1 µM), inactives show at the top dose activity change, negative = cytotoxicity, hits mostly cytotoxic | HepG2 CAGA-GFP viability, ATP luminescence, 18 h | AID 588856, 2011 | 410,000 compounds, 0.76% hits; also: potency is read from the fitted curve at half-maximal effect
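HepG2 CAGA-GFP cells (1000/well, DMEM with 1% FBS) received compound, then TGF-beta at 500 pg/mL final, and were incubated 18 hours at 37 degrees C. Viability was read by CellTiter-Glo luminescence. Media-only wells were set as complete cell-killing and DMSO as no toxicity.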
TDP1 cell noCPT: qHTS for Inhibitors of human tyrosyl-DNA phosphodiesterase 1 (TDP1): qHTS in cells in absence of CPT; 420,000 compounds, 15% hits; Potency, µM (doses to about 46.2 µM), for inactives: at the highest dose activity change, negative = growth inhibition, usual class: inhibitors; AID 686978, 2013; DT40 Tdp1-/- hTDP1 cells, no CPT, ATP luminescence, 48 h; also: potency is read from the fitted curve at half-maximal effect; % is scaled to controls: 0 for no effect and ±100 for the full control effect; nearly all actives have a fitted effect of over 55% in size
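Growth kinetics read by CellTiter-Glo luminescence after ≥48 hr at 37 °C. Cells: DT40 Tdp1-/- stably carrying human TDP1, 400 per well, compound exposure in the absence of CPT (DMSO vehicle).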
S-ASM inh: Inhibitors of Secretory Acid Sphingomyelinase (S-ASM): qHTS; Sphingomyelin phosphodiesterase (Homo sapiens), P17405; 340,000 compounds, 0.006% hits; Potency, µM (doses to about 57.5 µM), for inactives: at the highest dose activity change, negative = inhibition, actives largely listed as inhibitors; placental ASM, HMU-PC fluorogenic substrate, 60 min; also: potency is read from the fitted curve at half-maximal effect
Target sequence (P17405 47-631 limits assumed): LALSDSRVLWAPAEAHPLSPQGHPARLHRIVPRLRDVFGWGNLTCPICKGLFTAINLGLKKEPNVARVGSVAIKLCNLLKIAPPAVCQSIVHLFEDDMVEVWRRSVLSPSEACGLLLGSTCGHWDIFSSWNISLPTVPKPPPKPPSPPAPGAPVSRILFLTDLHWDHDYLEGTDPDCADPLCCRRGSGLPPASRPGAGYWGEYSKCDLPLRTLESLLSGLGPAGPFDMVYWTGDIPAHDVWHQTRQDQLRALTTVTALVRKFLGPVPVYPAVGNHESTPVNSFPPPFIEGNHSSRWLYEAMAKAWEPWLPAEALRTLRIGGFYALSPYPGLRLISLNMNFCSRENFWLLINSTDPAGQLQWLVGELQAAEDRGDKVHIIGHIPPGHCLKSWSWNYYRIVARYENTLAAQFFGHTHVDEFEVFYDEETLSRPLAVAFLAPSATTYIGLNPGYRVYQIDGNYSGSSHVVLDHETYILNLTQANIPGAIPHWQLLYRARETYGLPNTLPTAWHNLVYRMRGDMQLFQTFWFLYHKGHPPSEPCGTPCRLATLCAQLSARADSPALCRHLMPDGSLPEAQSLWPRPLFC
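Steps: dispense placental human ASM, pin compound, wait 10 min at room temperature, add HMU-PC0 substrate at 9 uM final, incubate 60 min at 37 °C, add stop solution raising pH to 10, read fluorescence.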
TGFb inhibitor: qHTS for Inhibitors of TGF-b | HepG2 CAGA-GFP TGF-b/SMAD3 reporter, GFP fluorescence, 18 h; TGF-beta stimulated, 500 pg/mL final | AID 588855, 2011 | Potency, µM (titrated, usually from 46.1 µM), for inactives: at the highest dose activity, negative = inhibition, most hits filed as inhibitors | 410,000 compounds, 1.2% hits; also: potency is read from the fitted curve at half-maximal effect; % is scaled to controls: 0 for no effect and ±100 for the full control effect; nearly all actives have a fitted effect of over 65% in size
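HEPG2 CAGA-GFP, 1000 cells/well; 2 h settle, 37 C; cpd via pin tool; TGF-b 500 pg/mL final; 18 h, 37 C; GFP imaging ex488/em500-530; %Activity normalised to -TGF-b and +DMSO controls; CRC fit, curve class.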
Active calls of the source: *; i = inactive; ? = inconclusive; . = not tested or not shown; [ ] = dose if it differs, or a comment. Unless noted, calls follow the shape of the dose curve; as a rule, active = well fitted curve in the direction sought with a large enough effect; inconclusive = small, poorly fitted or top-dose-only effect, or another doubt; inactive = no such curve, though single readings can be large; an effect the other way counts as inactive or inconclusive.

SMILES | TDP1 cell CPT | IL1B secr inh | HepG2 tox | TDP1 cell noCPT | S-ASM inh | TGFb inhibitor
COc1ccc(NC(=O)C(c2ccccc2F)n2c(=O)c(-c3cc4ccccc4[nH]3)nc3ccccc32)cc1 (stereo unspecified) | 16µM* | -10 | . | 13µM* | . | .
COc1ccccc1NC(=S)Nc1cccc2cnccc12 | 26µM* | 12 | -28% | 23µM* | . | -25%
O=C1[C@H](Cc2ccccc2)NCC=CC[C@H](c2ccc(Cl)cc2)N1Cc1ccc(Cl)cc1 | 23µM* | -66* | -60% | 16µM* | ? | ?
CN1CCN(C(CNS(=O)(=O)c2ccc(Br)cc2)c2ccc3c(c2)OCO3)CC1 (stereo unspecified) | -23% | ? | -18% | -29% | 6% | 6%
COc1cc(OC)cc(-c2c(C#Cc3ccsc3)c3cc(-c4ccc(N(C)C)nc4)ccc3n2C)c1 | ? | 14 | -4% | 21µM* | i | 7%
CCCc1cc(=O)[nH]c2nnc(SCC(=O)Nc3cccc(C)c3)n12 | 0% | . | -2% | 25% | . | -14%
COc1ccc2[nH]c(=O)c(CN(CCO)S(=O)(=O)c3ccc(C)cc3)cc2c1 | -16% | 0 | -11% | ? | 71% | 2%
O=C(NCc1ccc(Cl)cc1)C1CCN(S(=O)(=O)c2cc([N+](=O)[O-])ccc2Cl)CC1 | 23µM* | -17 | -29% | 16µM* | -3% | ?
CC1CCCCN1S(=O)(=O)c1ccc2c(c1)CCN2C(=O)C1CC1 (stereo unspecified) | -18% | 14 | -6% | -8% | 3% | -8%
Cc1cccc(NCCC(=O)c2ccc(Br)cc2)c1 | 23µM* | 0 | -5% | 23µM* | -5% | -18%
O=C1CCCCC1Nc1ccc(Br)cc1 (stereo unspecified) | -14% | 0 | -13% | -19% | 1% | -4%
CCOC(=O)c1ccc2c(c1)sc1nc(-c3ccc(OCC)cc3)cn12 | ? | . | 9% | ? | . | -1%
Oc1ccc(-c2nc3ccccc3s2)c(O)c1 | 4% | 33 | 8% | -3% | 399% | -6%
Cc1cc(C)nc(NS(=O)(=O)c2ccc(NCN3C(=O)c4ccccc4C3=O)cc2)n1 | -12% | -27 | -14% | -6% | . | -7%
COc1cccc(CN2C(=O)NC(C)(C3CCN(Cc4cccc(O)c4)CC3)C2=O)c1OC (stereo unspecified) | -21% | . | . | -26% | . | .
CCc1ccc(CSc2nc(-c3ccccc3F)nc3c2Cc2c(CO)cnc(C)c2O3)cc1 | ? | . | 10% | -22% | . | 3%
NC(=O)c1cccc(-c2ccnc3c2CC(C(=O)NCCc2ccccc2)O3)c1 (stereo unspecified) | 15µM* | 1 | -1% | 23µM* | . | 5%
CC(CNC(=O)c1ccc(OC2CCN(Cc3ccccn3)CC2)cc1)Oc1cccnc1 (stereo unspecified) | -14% | -3 | -2% | ? | . | 10%
COC(=O)c1cc(C#N)c(N(C)Cc2ccccc2)nc1C | -11% | -13 | -9% | -19% | -7% | -10%
C=CC[n+]1c(/C=C/c2ccc(OC(C)=O)c(OC)c2)ccc2ccccc21 | 7.3µM* | -99* | -56% | 12µM* | 53% | -5%
Cc1ccccc1NC(=S)NCc1ccc2c(c1)cc(C)n2C | 2.9µM* | 33 | -53% | 3.3µM* | 5% | 11µM*
COCc1cc(C)nc(SCC(=O)Nc2cccc(C)c2C)c1C#N | -21% | 17 | 7% | -5% | 1% | 1%
COc1cc(C(O)c2nc(-c3ccncc3)cs2)ccc1F (stereo unspecified) | ? | -9 | -4% | 23µM* | . | 1%
O=[N+]([O-])c1nn(-c2ccccc2)n(O)c1=NCCc1ccccc1 | 6.5µM* | -5 | -1% | 15µM* | -6% | ?
CCc1ccc(NC(=O)Cn2c(=O)n(Cc3ccco3)c(=O)c3cccnc32)cc1 | -16% | . | -14% | -21% | . | 8%
SMILES | TDP1 cell CPT | IL1B secr inh | HepG2 tox | TDP1 cell noCPT | S-ASM inh | TGFb inhibitor
O=C(CN1C(=O)C2CCCCC2C1=O)Nc1nc(-c2ccccn2)cs1 (stereo unspecified) | 12µM* | 50 | 0% | 10µM* | 2% | -13%
CC(=O)N1CCc2cc(Br)cc(S(=O)(=O)N3CCC(C(=O)Nc4cccc(C)c4C)CC3)c21 | -1% | . | -1% | -23% | . | 0%
CCCCN1C(=O)C(O)(CC(=O)c2ccc(C)cc2C)c2cc(Br)ccc21 (stereo unspecified) | 16µM* | . | -105% | 16µM* | . | ?
CCc1nc2ccccc2nc1N1CCN(S(=O)(=O)c2ccccc2)CC1 | ? | -90* | -7% | 16µM* | 1% | 13%
CCOc1ccc(Nc2ccc([N+](=O)[O-])c3nonc23)cc1 | ? | 13 | -59% | 23µM* | -23% | ?
CSc1cccc(NS(=O)(=O)c2ccc(-c3coc(C)n3)cc2)c1 | ? | 17 | -18% | 15µM* | -7% | ?
O=C(O)Cc1ccc(NC(=O)c2ccc(Cl)c(Cl)c2)cc1 | 26% | 1 | -9% | -17% | 7% | -6%
CNC(=S)N(Cc1cccs1)Cc1cc2cc(OC)c(OC)cc2[nH]c1=O | ? | 2 | -16% | 18µM* | 10% | ?
Nc1ccc(-c2nc3ccc(C(=O)O)cc3s2)cc1 | -30% | 4 | -3% | -26% | i | 13%
CC(C)CCNC(=O)C(=O)Nc1c2c(nn1-c1ccc(Cl)cc1)CSC2 | 26µM* | . | -2% | 12µM* | . | -7%
COc1ccc(/C=C/c2nc3ccccc3c(=O)n2-c2cccc(C(=O)O)c2)cc1 | -13% | -5 | -8% | -11% | 34% | -9%
CC(CNCCCn1ccc(NC(=O)OCc2ccccc2)nc1=O)c1ccccc1 (stereo unspecified) | 23µM* | ? | -6% | ? | -4% | -6%
Cc1ccc(Cl)cc1N1CCN(C(=O)c2sc3nc4n(c(=O)c3c2C)CCC4)CC1 | 15µM* | . | -1% | 15µM* | . | -7%
Cc1cc(C)cc(N2C(=O)C=CC2=O)c1 | 0.73µM* | -103* | -82% | 0.82µM* | 3% | ?
C#CCN(Cc1ccc(OC)cc1)S(=O)(=O)C=C | ? | . | 15% | ? | . | -22%

Bioassay records deposited in PubChem by National Center for Advancing Translational Sciences (NCATS).
